High-throughput results (PubChem)
CYP2C19 act – cytochrome P450 2C19 (human) activation; P33261; recombinant CYP2C19, luciferin-H EGE luminescence; active compounds read high; 0 = fully inhibited enzyme, 1 = untreated enzyme; activation factor at 5 µM; 96,000 tested, under 10 active; AID 1025;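 active means activation factor of at least 2 at 5 µM in the primary screen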;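 further: 0 = wells with 2.5 mM tranylcypromine and 1 = vehicle-only wells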
CYP2C9 inhib – blocks human cytochrome P450 2C9; CYP2C9 Supersomes, luciferin-H conversion, luminescence; 96,000 compounds, 20% hits; P11712; inhibition, % at 5 µM;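 active means blocking of liver enzyme CYP2C9 beyond about 50% at 5 µM, limit read from the data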
Target sequence (P11712 whole entry, looked up): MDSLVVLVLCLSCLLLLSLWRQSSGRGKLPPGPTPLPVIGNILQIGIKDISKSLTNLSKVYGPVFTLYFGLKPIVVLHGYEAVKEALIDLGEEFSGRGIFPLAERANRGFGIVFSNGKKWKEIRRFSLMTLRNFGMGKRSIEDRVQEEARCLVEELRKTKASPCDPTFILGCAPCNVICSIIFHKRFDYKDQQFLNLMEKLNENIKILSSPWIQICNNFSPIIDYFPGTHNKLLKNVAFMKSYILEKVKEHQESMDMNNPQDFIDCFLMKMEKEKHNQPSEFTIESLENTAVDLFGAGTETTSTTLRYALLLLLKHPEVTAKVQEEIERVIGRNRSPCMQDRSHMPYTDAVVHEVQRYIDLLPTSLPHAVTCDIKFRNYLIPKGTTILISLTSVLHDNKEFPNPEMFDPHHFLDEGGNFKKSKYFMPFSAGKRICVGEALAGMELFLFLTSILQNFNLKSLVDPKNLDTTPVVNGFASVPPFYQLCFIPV
CYP2C19 inhib – inhibitors of human CYP2C19; CYP2C19 Supersomes, luciferin-H EGE luminescence, 30 min; inhibition, % at 5 µM; 96,000 compounds, 21% hits;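 active means CYP2C19 inhibition above a set limit at 5 µM in the primary screen, cut at about 50% in these data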;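 further: plate controls were negative control wells for no effect and 2.5 mM tranylcypromine positive control for full effect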
CYP2C9 act – increases human cytochrome P450 2C9 activity. P11712. recombinant CYP2C9, luciferin-H conversion, luminescence; active compounds read high; factor 1 = untreated enzyme, 0 = blocked. activation factor at 5 µM. 96,000 compounds, 1.4% hits;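 active means activation factor of 2 or more for CYP2C9 at a 5 µM dose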;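 further: 0 = sulfaphenazole-blocked wells and 1 = vehicle-only wells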
PostGolgi yeast – growth inhibition of a yeast mutant, post-Golgi transport screen | post-Golgi transport phenotypic cell assay | inhibition, % at 10 µM | 98,000 compounds, 0.9% hits;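 further: yeast cells grown in 1536-well plates; yeast grown about 18 h at 30C before absorbance read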
PostGolgi ctrl – yeast control strain growth, post-Golgi counter-screen; inhibition, % at 10 µM; efflux-deficient yeast background strain, growth absorbance A615, 16 h; 98,000 compounds, 5% hits
Starred values were filed as active, the others as inactive; . = no result shown. A selection: hits, their analogues and other compounds. The true share with any hit is near 32%. Unless noted, no stated cut-off is given here; in the data, active means inhibition above about 30%; inactive means the rest.

SMILES | CYP2C19 act | CYP2C9 inhib | CYP2C19 inhib | CYP2C9 act | PostGolgi yeast | PostGolgi ctrl
CCCCCC(=O)NC(=S)Nc1ccc(N2CCCCC2)c(Cl)c1 | 1 | 13.7 | 2.4 | 0.9 | -0.7 | -2.2
COC(=O)c1ccc(CSc2nc3ccccc3[nH]2)o1 | 0.2 | 36.1 | 81.3* | 0.6 | -6.5 | 7.7
O=C(CCCN1CCC(c2ccccc2)C1)c1ccc2c(c1)OCCO2 (centres undefined) | 0.3 | 19.2 | 72.2* | 0.8 | 4.7 | 21.6
COC(=O)c1nn(-c2ccccc2)c(Sc2ccc(Cl)cc2)c1/C=N/O | 0.6 | 54.6* | 37.1 | 0.5 | 3.0 | 5.5
CCOc1ccc(NC(=O)CN2CCN(CC(=O)Nc3ccc(F)cc3)CC2)cc1 | 0.9 | 2.4 | 8.1 | 1 | 13.9 | 3.9
O=C1Nc2ccccc2C12OCCS2 (centres undefined) | 0.8 | -15.6 | 16.9 | 1.2 | -0.3 | -1.4
CNC(=O)CN(c1cccc(Br)c1)S(C)(=O)=O | 0.9 | -21.6 | 5.0 | 1.2 | -1.4 | 16.2
Cc1ccc(C(=O)Oc2oc(-c3ccco3)nc2C=Nc2ccccc2)cc1 | 0.8 | 8.9 | 17.9 | 0.9 | 4.3 | 5.0
Cc1cc(C=O)c(C)n1-c1cc(C(F)(F)F)ccc1N1CCOCC1 | 0.1 | 21.3 | 91.5* | 0.8 | 9.2 | 21.1
Cc1cc2ccccc2c(=O)n1CC(=O)Nc1ccc2c(c1)OCO2 | . | . | . | . | 3.7 | 3.0
O=C(O)C1Cc2ccccc2CN1C(=O)c1ccccc1Cl (centres undefined) | 1.1 | -11.4 | -5.6 | 1.1 | 10.1 | 4.4
CCOC(=O)C1=C(N)OC2=C(C(=O)CC(C)(C)C2)C1c1ccoc1 (centres undefined) | 0.4 | 67.4* | 64.3* | 0.3 | -3.4 | -0.4
COc1ccc(-c2ccc(-c3noc(-c4cccs4)n3)c(OC)n2)cc1 | 0.9 | 59.6* | 13.3 | 0.4 | 21.4 | -10.8
COc1cc(CN/C(C)=C(\C#N)C(N)=O)cc(OC)c1OC | 0.3 | 51.0* | 66.7* | 0.5 | -1.1 | 21.9
CCOC(=O)c1c(C)nc2sc3c(=O)n(-c4ccc(C(C)=O)cc4)cnc3c2c1-c1ccc(Cl)cc1 | 0.1 | 87.9* | 93.8* | 0.1 | -7.2 | -1.7
CC12CCC(C(=O)Nc3ccccc3)(C/C1=N\O)C2(C)C (centres undefined) | 0.2 | 1.3 | 78.3* | 1 | -4.6 | 0.5
COc1cc(NC(=O)c2ccc(CNc3c(N4CCOCC4)c(=O)c3=O)cc2)cc(OC)c1 | 0.9 | 35.5 | 8.9 | 0.6 | -2.9 | 1.8
O=C(NCCCn1ccnc1)c1cccnc1 | . | . | . | . | 1.9 | 0.2
CC(=O)N1C(=O)C2(C(C#N)=C(N)Oc3c2c(C)nn3-c2ccccc2)c2ccccc21 (centres undefined) | 0.6 | 81.4* | 39.2 | 0.2 | 17.8 | -9.8
CCCCn1c(SCC(=O)c2ccc3c(c2)OCCO3)nnc1-c1ccoc1C | 0 | 90.1* | 96.4* | 0.1 | 7.7 | 7.8
CCc1nnc(NC(=O)CCN2C(=O)CCC2=O)s1 | 1.1 | -13.0 | -10.8 | 1.1 | -6.7 | 6.3
CC1CCc2c(C(=O)NCCCN3CCOCC3)csc2C1 (centres undefined) | 1 | -6.2 | -1.4 | 1.1 | -1.0 | 16.5
Cc1ccc(S(=O)(=O)N2CCN(C(=O)CCC(=O)N3CCc4ccccc43)CC2)cc1 | 0.6 | 4.9 | 38.7 | 1 | . | .
CCOc1ccc(-n2cnnn2)cc1S(=O)(=O)NCCc1ccc(OC)c(OC)c1 | 0.9 | 7.3 | 10.3 | 0.9 | 2.2 | -9.0
CCn1c(=O)c2c(nc(SCC(=O)NCC3CCCO3)n2C)n(C)c1=O (centres undefined) | 1 | -12.1 | -4.3 | 1.1 | 0.6 | 21.4
SMILES | CYP2C19 act | CYP2C9 inhib | CYP2C19 inhib | CYP2C9 act | PostGolgi yeast | PostGolgi ctrl
COc1ccc(OC)c(C(=O)Cn2nnc3ccccc3c2=O)c1 | 1.1 | -5.3 | -9.8 | 1.1 | 15.9 | 9.5
COc1cc(-c2nnc(SCc3cc(=O)oc4cc(O)c(O)cc34)o2)cc(OC)c1OC | 1.2 | 19.8 | -20.5 | 0.8 | 6.9 | 9.7
O=C(c1cccc(Cl)c1)N1CCN(Cc2ccccc2F)CC1 | 0 | 79.2* | 97.0* | 0.2 | 3.4 | -3.5
COc1cc(COc2ccc3c(C)c(Cc4ccccc4)c(=O)oc3c2)cc(OC)c1OC | 0.6 | 57.4* | 36.1 | 0.4 | -5.7 | 16.0
COCCNC(=O)C1CCC(Cn2c(=S)[nH]c3ccccc3c2=O)CC1 (centres undefined) | 0.5 | 60.7* | 53.3* | 0.4 | 1.3 | -1.1
O=C(Cn1cc2c(n1)CCCC2)Nc1ccccc1Br | 0.1 | 67.1* | 90.0* | 0.3 | 1.3 | 5.8
Cc1ccc(OCC(=O)Nc2ccc(N3CCOCC3)cc2)cc1 | 1 | 4.1 | 0.0 | 1 | 2.7 | 24.4
Cc1cccc(N(CC(=O)NCc2ccco2)C(=O)CCC(=O)Nc2ccccn2)c1 | 0.4 | 22.9 | 57.9* | 0.8 | 1.7 | 4.0
CCOc1cc(C(=O)NC(C)c2ccncc2)cc(OCC)c1OCC (centres undefined) | 0.2 | 80.5* | 80.0* | 0.2 | 11.9 | 2.7
Cc1ccc(CN(CC(=O)NCCc2ccccc2)C(=O)CCCC(=O)Nc2cc(C)on2)cc1 | 0.4 | 62.0* | 59.7* | 0.4 | 8.9 | 2.6
O=C(O)C1C2C=CC(O2)C1C(=O)NCc1ccccc1Br (centres undefined) | 0.9 | 18.5 | 6.7 | 0.8 | 7.7 | 2.0
Nc1ncnc2c1ncn2CCNCCc1ccccc1 | 1.1 | -6.4 | -7.1 | 1.1 | -33.3 | 0.1
CCN(CC(=O)NCc1cccs1)S(=O)(=O)c1ccc(C(C)C)cc1 | 0.7 | -45.0 | 25.8 | 1.5 | -5.9 | 21.6
Nc1cc(Cl)ccc1C(=O)OCC(=O)NC1CCS(=O)(=O)C1 (centres undefined) | 0.8 | -9.2 | 24.4 | 1.1 | 3.2 | 36.1*
c1cn2cc(-c3ccc4c(c3)OCO4)nc2s1 | 0.9 | 9.6 | 13.3 | 0.9 | -3.1 | -7.3
CCCC(=O)NC(=S)Nc1ccccc1C(F)(F)F | 0.5 | 50.0* | 54.9* | 0.5 | 4.8 | 11.2
O=C(Cc1ccc(Cl)c(Cl)c1)OCC(=O)c1ccc[nH]1 | 0.1 | 51.5* | 91.2* | 0.5 | 4.6 | 20.6
COc1ccccc1/C=N/n1c(N)c(S(=O)(=O)c2cccs2)c2nc3ccccc3nc21 | 1.1 | 0.7 | -11.2 | 1 | -11.5 | 13.1
N#Cc1ccc(C(=O)Nc2ccc(N3CCN(C(=O)c4ccco4)CC3)cc2)c(F)c1 | 0.9 | 19.6 | 11.9 | 0.8 | 1.7 | -5.5
O=C(c1c(Cl)cccc1Cl)N1CCN(c2ccccn2)CC1 | 0.6 | 63.2* | 37.4 | 0.4 | -3.5 | -11.4
Cc1c(C(=O)N2CCOCC2)sc2nc(-c3ccccc3)cn12 | 0.9 | 2.8 | 9.7 | 1 | -3.6 | 7.1
Cc1ccc(C(=O)CSc2nc3ccccc3c(=O)[nH]2)cc1 | 0.6 | 74.6* | 43.4 | 0.3 | -7.5 | 20.9
COc1cc(C)c(C)cc1S(=O)(=O)N1CCN(Cc2ccccc2)CC1 | 0.1 | 62.6* | 88.8* | 0.4 | -11.6 | 8.9
